Source: PubChem BioAssay
Nrf2 block: Nrf2 pathway inhibition; actives 2.1% (n = 360,000); A549 ARE-Fluc reporter, luciferase luminescence, 18-24 h; Potency, µM (doses to about 46 µM), most hits filed as inhibitors; also: nearly all actives have a fitted effect of over 60% in size
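Concentration-response testing used A549 ARE_Fluc cells at 5000 cells/well. Following an 18-24 h compound incubation, viability was read by fluorescence (Ex 405/Em 525) and luciferase output by luminescence.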
Nrf2 ARE act: activates Nrf2 signaling. AREc32 ARE-luciferase reporter (MCF7-derived line), luminescence, 24 h. Potency, µM (series often up to 46.1 µM), most hits filed as activators. actives 0.31% (n = 410,000); also: nearly all actives have a fitted effect of over 65% in size
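ARE activation measured as luciferase luminescence (Steady-Glo, 30 min RT) in AREc32_Fluc cells after 24 hr compound exposure at 37 deg C, 5% CO2; cells seeded overnight at 1000/well in OPTI-MEM, 5% FBS.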
A549 tox-1: kills or reduces viability of A549 cells in Nrf2 counter-screen; A549 ARE-Fluc cells, CellTiter-Fluor viability, 18-24 h; actives 0.16% (n = 390,000); Potency, µM (doses to about 46 µM), most hits filed as inhibitors
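Cytotoxicity counterscreen: CellTiter-Fluor fluorescence was measured in A549 ARE_Fluc cells after 18-24 h of compound exposure in a concentration series. The subsequent BugLite luminescent read reports ARE-luciferase activity.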
IDH1 R132H inh: human IDH1 R132H inhibition. O75874. IDH1-R132H enzyme, NADPH consumption, diaphorase/resazurin fluorescence. Potency, µM (top dose mostly 76.6 µM), hits mostly inhibitors. actives 0.093% (n = 390,000). AID 602179; also: nearly all actives have a fitted effect of over 65% in size
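IDH1-R132H (0.5 ug/mL) preincubated 30 min with compound, then NADPH (0.016 mM) and alpha-KG (2 mM) added; 80 min at RT, pH 7.5. Remaining NADPH coupled via diaphorase/resazurin to fluorescence (540/590 nm); concentration-response curves normalized to no-enzyme control.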
Giardia kill: Giardia lamblia killing | activity change, % at 7.66 µM, hits read low | AID 540267 | actives 0.15% (n = 340,000) | Giardia lamblia trophozoite viability; in the data active = activity change below about -80%; inconclusive = between about -30% and that limit;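 also: parasites exposed to compound for two days anaerobically before the ATP read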
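Giardia lamblia trophozoites (100 cells/well) were incubated with compounds for 48 h at 37 deg C under anaerobic conditions. Viability was read as ATP content by one-step luminescence after 15-30 min at room temperature.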
Apoferritin bind: binds horse apoferritin like a general anesthetic; actives 0.074% (n = 350,000); P02791; Potency, µM (top dose mostly 77.5 µM), most hits filed as inhibitors; apoferritin/1-aminoanthracene competitive binding, fluorescence; also: nearly all actives have a fitted effect of over 20% in size
Target sequence (P02791 2-175 limits assumed): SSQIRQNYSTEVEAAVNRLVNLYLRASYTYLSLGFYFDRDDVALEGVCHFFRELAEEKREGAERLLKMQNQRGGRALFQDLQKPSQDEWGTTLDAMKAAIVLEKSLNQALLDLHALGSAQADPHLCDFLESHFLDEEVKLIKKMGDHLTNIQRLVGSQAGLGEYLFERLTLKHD
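Apoferritin-based anesthetic binding model; compound displacement of fluorescent 1-AMA measured as endpoint fluorescence after 10 minutes at room temperature, scaled to free-ligand and complex controls.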
FLuc enzyme inh: counter-screen for Nrf2 inhibitors: firefly luciferase enzyme inhibition; shares compounds with Nrf2 block; purified firefly luciferase, luminescence inhibition; Potency, µM (top dose mostly 57.5 µM), usual class: inhibitors; actives 4% (n = 1,400); AID 720522; also: nearly all actives have a fitted effect of over 65% in size
Target sequence (P08659 whole entry, looked up): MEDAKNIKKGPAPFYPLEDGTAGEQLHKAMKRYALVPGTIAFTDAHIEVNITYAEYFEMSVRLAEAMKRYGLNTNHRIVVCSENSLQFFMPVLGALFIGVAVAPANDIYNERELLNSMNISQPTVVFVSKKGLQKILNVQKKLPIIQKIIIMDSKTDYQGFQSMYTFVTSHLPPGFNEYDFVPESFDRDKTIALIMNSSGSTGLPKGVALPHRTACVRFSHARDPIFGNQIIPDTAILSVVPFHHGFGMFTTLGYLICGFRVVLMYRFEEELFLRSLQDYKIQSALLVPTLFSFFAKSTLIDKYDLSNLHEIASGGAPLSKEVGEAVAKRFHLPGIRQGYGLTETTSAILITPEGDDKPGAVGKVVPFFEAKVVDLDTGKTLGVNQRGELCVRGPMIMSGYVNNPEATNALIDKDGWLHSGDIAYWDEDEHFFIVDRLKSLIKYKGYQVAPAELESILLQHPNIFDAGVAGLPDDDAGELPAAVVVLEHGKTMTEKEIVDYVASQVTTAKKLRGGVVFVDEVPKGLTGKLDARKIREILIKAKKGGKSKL
A549 tox-2: A549 cytotoxicity, Nrf2 inhibitor counterscreen. shares compounds with Nrf2 block. A549 ARE-Fluc cells, cytotoxicity counterscreen. Potency, µM (top dose mostly 46.1 µM), usual class: inhibitors. actives 2% (n = 1,400);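 also: cells exposed to compounds for 18 to 24 hours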
Nrf2 ARE inh: reduces Nrf2 ARE reporter signal in A549 cells; AID 720524; A549 ARE-firefly luciferase reporter, luminescence; Potency, µM (doses to about 46.1 µM), usual class: inhibitors; shares compounds with Nrf2 block; actives 74% (n = 1,400); also: nearly all actives have a fitted effect of over 65% in size
Numbers stand for hits; . = inactive; ? = inconclusive; / = not tested or not shown; [ ] = remark or other dose. An excerpt weighted towards active compounds, which were near 2.3% of everything screened. Unless noted, calls follow the shape of the dose curve; as a rule, active = well fitted curve in the direction sought with a large enough effect; inconclusive = small, poorly fitted or top-dose-only effect, or another doubt; inactive = no such curve, though single readings can be large; an effect the other way counts as inactive or inconclusive.

SMILES	Nrf2 block	Nrf2 ARE act	A549 tox-1	IDH1 R132H inh	Giardia kill	Apoferritin bind	others
O=c1ncccn1[C@@H]1O[C@H](CO)[C@@H](O)[C@H]1O	/	/	/	/	/	.
Cc1ccc2c(c1)c1c(c(=O)n(-c3ccccc3C)c(=O)n1CC(=O)NCc1ccccc1)n2C	.	.	.	.	/	.
COC(=O)c1[nH]c2c(c1C)C(=O)CC(c1cc(OC)c(OC)c(OC)c1)C2 (stereo unspecified)	9.2µM	.	.	.	.	.	FLuc enzyme inh=.;A549 tox-2=.;Nrf2 ARE inh=?
Cc1ccc(C)c(N2CCN(C(=O)C3CCN(S(=O)(=O)c4c(C)noc4C)CC3)CC2)c1	?	.	.	.	.	.
O=C1c2ccccc2C(=O)N1c1cccc(=O)[nH]1	.	/	.	/	/	/
CCOC(=O)c1cc(-c2ccc(C)cc2)n(CCC(=O)NCc2ccccc2)c1C	8.2µM	.	.	.	/	.	FLuc enzyme inh=.;A549 tox-2=.;Nrf2 ARE inh=.
COc1ccc(C2=Nn3c(nnc3-c3cccc(OC)c3OC)SC2)c(OC)c1	.	/	.	/	/	.
CC1(C)OC(=O)C2(Cc3ccc(Cl)cc3N3CCCC32)C(=O)O1 (stereo unspecified)	.	/	.	/	.	/
CCOC(=O)C1=C(C)NC(=O)NC1c1ccc([N+](=O)[O-])o1 (stereo unspecified)	.	.	.	.	?	.
Cc1cc(C(O)c2ncc(-c3ccccc3)[nH]2)ccc1F (stereo unspecified)	/	.	/	/	/	/
O=C(CSc1nnc(Cn2nnc3ccccc32)o1)N(Cc1ccc(Cl)cc1)c1ccccc1	5.8µM	.	?	.	.	.	FLuc enzyme inh=.;A549 tox-2=.;Nrf2 ARE inh=9.2µM
O=C(Nc1cc(Cl)ccc1Oc1ccccc1)c1cnccn1	.	.	.	.	.	.
COc1ccc(C(=O)NCc2cccc(Cl)c2)cc1S(=O)(=O)N1CCOCC1	.	.	.	.	.	/
CC(=O)c1sc(NC(=O)CS(=O)(=O)c2ccc(F)cc2)nc1C	.	.	.	.	.	/
CC(=O)C1(O)CCC2C3CC(C)C4=CC(=O)C=CC4(C)C3(F)C(O)CC21C (stereo unspecified)	0.0326µM	.	.	.	.	/	FLuc enzyme inh=.;A549 tox-2=.;Nrf2 ARE inh=0.0651µM
Cc1ccc(NC(=O)C(C)Sc2nc(-c3ccccc3)c(C#N)c(=O)[nH]2)c(C)c1 (stereo unspecified)	.	.	.	.	/	.
CSCCOC(=O)COc1ccc(/C=N/NC(=O)c2nn(C)cc2Cl)cc1	.	.	.	.	.	.
Cc1sc2c(c1C)CN(C(C)(C)C)CN2C(=O)c1ccccc1	?	11µM	.	.	.	.
CC(=O)[C@H]1CC[C@H]2[C@@H]3C[C@H](C)C4=CC(=O)CC[C@]4(C)[C@H]3[C@@H](O)C[C@]12C	0.058µM	.	.	.	.	.	FLuc enzyme inh=.;A549 tox-2=.;Nrf2 ARE inh=0.146µM
Cc1ccc(Cl)cc1N1CCN(C(=O)c2cnn(C(C)(C)C)c2C2CCN(C(=O)OC(C)(C)C)CC2)CC1	?	.	.	.	/	.
Cc1ccc(S(=O)(=O)N2C[C@@H]3CCCC[C@@H]3[C@@H](C)[C@H]2c2cn(Cc3ccccc3)c3ccccc23)cc1	1.8µM	.	.	.	.	/	FLuc enzyme inh=.;A549 tox-2=.;Nrf2 ARE inh=2.9µM
CCCCCCCCC(=O)N/N=C/c1cccc(Br)c1	21µM	.	.	.	.	?
CC1CN(S(=O)(=O)c2ccc(C(=O)Nc3nncs3)cc2)CC(C)O1 (stereo unspecified)	.	.	.	.	.	/
Cc1ccc([N+](=O)[O-])cc1-c1ccc(/C=N/NC(=O)c2cc3c(ccc4ccccc43)o2)o1	.	.	.	.	.	.
O=C(CNC(=O)c1ccc2c(c1)OCCO2)N/N=C/c1ccc(Cl)cc1	.	.	.	.	.	?
SMILES	Nrf2 block	Nrf2 ARE act	A549 tox-1	IDH1 R132H inh	Giardia kill	Apoferritin bind	others
CCN1/C(=C/c2ccc3cccc(C)c3[n+]2CC)Sc2ccccc21	2.6µM	.	?	.	.	?	FLuc enzyme inh=.;A549 tox-2=?;Nrf2 ARE inh=2.1µM
CC1CCCCN1S(=O)(=O)c1ccc(C(=O)Nc2nnc(-c3ccccc3Cl)o2)cc1 (stereo unspecified)	5.2µM	.	?	.	.	.	FLuc enzyme inh=.;A549 tox-2=?;Nrf2 ARE inh=6.5µM
COc1ccc2c(C(=O)NCc3ccc4c(c3)OCO4)c(-c3ccc(S(C)(=O)=O)cc3)sc2c1	7.3µM	.	?	.	.	/	FLuc enzyme inh=.;A549 tox-2=?;Nrf2 ARE inh=16µM
COc1ccc(NC(=O)COC(=O)c2cc(OC)c(OC)cc2NC(=O)c2ccco2)cc1OC	5.8µM	.	/	.	.	.	FLuc enzyme inh=.;A549 tox-2=.;Nrf2 ARE inh=.
O=C(/C=C/c1ccc(I)cc1)c1ccc(B(O)O)cc1	/	/	/	/	/	.
CCN(CC)S(=O)(=O)c1ccc(NC(=O)c2ccc3c(=O)n4c(nc3c2)CCCCC4)cc1	9.2µM	.	?	.	/	?	FLuc enzyme inh=.;A549 tox-2=.;Nrf2 ARE inh=8.2µM
CCOC(=O)c1c(S(=O)(=O)N2CCCC(C(=O)NCc3ccc(Cl)cc3)C2)c(C)n(C)c1C (stereo unspecified)	/	.	.	.	/	.
Nn1c(SCC(=O)Nc2cccc(F)c2)nnc1C1CCCCC1	.	.	/	.	.	8.9µM
COc1ccc(-c2csc(NC(=O)c3ccccc3NS(=O)(=O)c3ccc(F)c(F)c3)n2)cc1	2.9µM	.	?	?	.	.	FLuc enzyme inh=?;A549 tox-2=?;Nrf2 ARE inh=4.1µM
CCOc1ccc(NC(=O)CC2C(=O)N(c3ccccc3)C(=O)N2Cc2cccc(OC)c2)cc1 (stereo unspecified)	?	.	.	.	/	.
NNC(=O)CN1C(c2ccccc2)=Nc2ccc(Br)cc2C1c1ccccc1 (stereo unspecified)	.	.	.	.	.	.
CC(=O)OCC(=O)[C@@]1(O)CC[C@H]2[C@@H]3CCC4=CC(=O)CC[C@]4(C)[C@H]3[C@@H](O)C[C@@]21C	0.0411µM	.	.	.	.	.	FLuc enzyme inh=.;A549 tox-2=.;Nrf2 ARE inh=0.0731µM
CC1CN(S(=O)(=O)c2cc(C(=O)NCCC3=CCCCC3)ccc2Cl)CC(C)O1 (stereo unspecified)	8.2µM	.	.	.	.	/	FLuc enzyme inh=?;A549 tox-2=.;Nrf2 ARE inh=5.8µM
